High-throughput results from PubChem BioAssay.
Compounds with a hit are over-represented: about 10% of the library has one in this group of screens.
FLuc inh = inhibitors of firefly (Photinus pyralis) luciferase. P08659. purified P. pyralis luciferase, luminescence, biochemical. Potency, µM (doses to about 115 µM), usual class: inhibitors. actives 2.5% (n = 76,000); also: nearly all actives have a fitted effect of over 65% in size
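FLuc 10nM, D-luciferin 10uM, ATP 10uM, Mg acetate 10mM, Tris acetate pH 7.5, Tween/BSA; cpd qHTS; enzyme added last; CCD luminescence.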
3T3 cytotox = kills NIH 3T3 cells; actives 4.3% (n = 94,000); Potency, µM (doses to about 96.7 µM), usual class: inhibitors; NIH 3T3 viability, CellTiter-Glo ATP luminescence, 48-72 h; also: nearly all actives have a fitted effect of over 55% in size
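Mouse fibroblast NIH 3T3 cells, 400 per well, received compound via pintool and were incubated for 48 or 72 hr prior to CellTiter-Glo ATP luminescence measurement.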
HEK293 tox = HEK 293 cell cytotoxicity. Potency, µM (top dose mostly 115 µM), usual class: inhibitors. actives 6.6% (n = 94,000). HEK 293 viability, ATP luminescence (CellTiter-Glo), 48-72 h; also: nearly all actives have a fitted effect of over 60% in size
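Luminescence from cellular ATP, measured with CellTiter-Glo, indicates HEK 293 viability. Cells plated at 250 cells/well are treated with compound for 48 or 72 hr at 37 degree Celsius before reagent addition.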
GPT2 inh = inhibitors of human GPT2 alanine aminotransferase; Q8TD30; Potency, µM (doses to about 57.7 µM), usual class: inhibitors; Recombinant GPT2, coupled pyruvate oxidase/HRP Amplex Red fluorescence; actives 0.25% (n = 100,000); also: nearly all actives have a fitted effect of over 60% in size
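Inhibition is scored from Amplex Red fluorescence generated when pyruvate oxidase and HRP act on pyruvate released by GPT2. Reactions contain 10ng/uL enzyme, 250uM a-KG and 2mM L-alanine and run 30 min at room temperature.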
hNpr1 antagonist = antagonists of human natriuretic peptide receptor Npr1. P16066. HEK293 hNpr1 GloSensor cGMP, ANP-stimulated luminescence. Potency, µM (titrated, usually from 46.3 µM), hits mostly inhibitors. actives 1.6% (n = 76,000). AID 1347048; calls by dose curve; also: nearly all actives have a fitted effect of over 60% in size
Target sequence (P16066 whole entry, looked up): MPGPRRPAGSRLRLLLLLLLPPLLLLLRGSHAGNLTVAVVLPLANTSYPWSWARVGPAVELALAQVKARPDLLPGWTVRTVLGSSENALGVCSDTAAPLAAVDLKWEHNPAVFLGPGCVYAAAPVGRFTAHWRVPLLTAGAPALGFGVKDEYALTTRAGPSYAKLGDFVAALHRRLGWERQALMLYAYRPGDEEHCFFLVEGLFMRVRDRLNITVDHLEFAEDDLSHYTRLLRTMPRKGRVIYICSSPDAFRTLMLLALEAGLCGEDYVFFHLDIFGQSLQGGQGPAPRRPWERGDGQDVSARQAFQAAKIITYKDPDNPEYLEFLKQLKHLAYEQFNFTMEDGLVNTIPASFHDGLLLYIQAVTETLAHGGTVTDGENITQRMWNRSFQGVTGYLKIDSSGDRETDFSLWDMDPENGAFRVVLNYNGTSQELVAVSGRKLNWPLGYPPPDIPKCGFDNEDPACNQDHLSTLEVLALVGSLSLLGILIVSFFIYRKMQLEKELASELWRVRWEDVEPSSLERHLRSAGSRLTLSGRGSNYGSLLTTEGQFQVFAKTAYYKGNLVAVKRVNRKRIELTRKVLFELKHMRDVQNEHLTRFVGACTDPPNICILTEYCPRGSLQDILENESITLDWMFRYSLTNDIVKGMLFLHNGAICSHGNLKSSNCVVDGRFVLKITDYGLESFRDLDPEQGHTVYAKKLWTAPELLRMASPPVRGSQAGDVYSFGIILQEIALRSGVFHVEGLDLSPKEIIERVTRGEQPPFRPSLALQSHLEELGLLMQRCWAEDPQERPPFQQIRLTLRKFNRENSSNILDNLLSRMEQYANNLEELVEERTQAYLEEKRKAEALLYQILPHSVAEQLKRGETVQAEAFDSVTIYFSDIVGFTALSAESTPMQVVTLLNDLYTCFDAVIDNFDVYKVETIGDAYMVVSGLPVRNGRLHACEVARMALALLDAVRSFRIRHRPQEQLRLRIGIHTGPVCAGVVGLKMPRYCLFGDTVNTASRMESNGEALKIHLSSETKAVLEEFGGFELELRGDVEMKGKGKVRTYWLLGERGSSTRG
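Compound pre-incubated 30 min at room temperature on GloSensor-loaded HEK293 cells stably carrying hNpr1 and the pGS-40F cGMP biosensor. Stimulation uses hNppA at 0.1 nM final; luminescence is taken at baseline and 20 min post-agonist.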
Numbers stand for hits; – = inactive; ? = inconclusive; · = no result shown. Unless noted, calls follow the shape of the dose curve; as a rule, active = well fitted curve in the direction sought with a large enough effect; inconclusive = small, poorly fitted or top-dose-only effect, or another doubt; inactive = no such curve, though single readings can be large; an effect the other way counts as inactive or inconclusive.

SMILES	FLuc inh	3T3 cytotox	HEK293 tox	GPT2 inh	hNpr1 antagonist
CC1(c2ccccc2)N(Cc2cccnc2)C(=O)OC12CCN(C(=O)c1ccc(Oc3ccccc3)cc1)CC2 (stereo not given)	–	?	25.1µM	–	–
COc1cccc(C(=O)N2CC(Oc3ccc(-c4noc(-c5ccccc5)n4)cc3)C2)c1	–	–	–	–	–
CCC1=Nc2cc(C(=O)NCc3ccc(F)cc3)ccc2Sc2ccc(C)cc21	–	?	?	?	–
COc1ccc(-c2c(C(=O)NCC(C)C)nc3sccn23)cc1	·	?	?	–	·
COCCOCC(=O)N1CC(Oc2ccc(-c3noc(-c4ccccc4)n3)cc2)C1	?	?	?	–	10µM
CN1CCCC2(C1)CN(Cc1cccnc1)c1ccc(C(=O)Nc3ccc(F)cc3)cc12 (stereo not given)	–	?	?	–	–
CCCCn1c(=O)c(C(=O)NCC2CC2)nc2cccnc21	·	?	–	?	·
COc1ccnc(N2CCC(CO)(Cc3ccccc3C(F)(F)F)CC2)n1	–	?	?	?	–
CCCC(=O)N1Cc2ccccc2CC2(CCCCN2Cc2cccnc2)C1 (stereo not given)	·	–	–	–	·
CCC(C(=O)Nc1ccc2c(c1)CN(Cc1ccccc1Cl)C(=O)C(C)O2)c1ccccc1 (stereo not given)	–	?	?	–	–
CCNC(=O)O[C@@H]1CO[C@H]2[C@@H]1OC[C@@H]2NC(=O)Nc1ccc(C(C)C)cc1	–	–	–	?	–
COc1ccc(-c2noc([C@@H]3Cc4nc[nH]c4CN3C(=O)Nc3ccccc3)n2)cc1	31.6µM	?	?	–	?
O=C(Nc1cccc(C(F)(F)F)c1)c1nc2c(o1)CCN(Cc1ccc(F)cc1)CC2	–	28.2µM	28.2µM	–	–
O=C(c1ccc(Cl)cc1)N1CC2(CCN(Cc3c[nH]c4ccccc34)CC2)Cc2ccccc21	·	11µM	20µM	–	·
CC1=C[C@@H](CNC(=O)CC2(CC(=O)O)CCCC2)[C@H](C(C)C)C[C@H]1Cc1nc2ccc(F)cc2[nH]1	–	–	–	–	–
COc1ccc(F)cc1-c1ccc(CN2CCCCC2C(=O)NCc2cccs2)cc1 (stereo not given)	·	13µM	?	·	·
CCn1nccc1C(=O)NCCn1ccn2nc(-c3ccc(C)c(C)c3)cc2c1=O	3.98µM	–	25.1µM	–	–
COc1ccc(-c2cn3c(n2)CO[C@@H](CNC(=O)c2ccccc2OC)C3)cc1	?	–	70.8µM	–	–
CCOc1ccc(CN2CC(Oc3ccccc3C(=O)NCc3ccccc3)C2)cc1	·	?	20µM	–	·
CC(C)(C)c1ccc(-c2cc(C[C@H]3CNCC[C@H]3CC(=O)N3CCN(c4ccc(F)cc4)CC3)no2)cc1	–	?	?	–	–
Cc1ccc(-c2cc3c(=O)n(CCNC(=O)c4ccc(Cl)cc4)ccn3n2)c(C)c1	–	?	40µM	–	–
COc1ccc2nc(C[C@@H]3C[C@@H](C(C)C)[C@H](CNC(=O)CC4(CC(=O)O)CCCC4)C=C3C)[nH]c2c1	–	–	–	–	–
CN1CCOc2c(C(=O)NCCN3CCNC3=O)cc(-c3cccc4[nH]ccc34)cc21	–	–	?	–	–
CCC1(CC)CC1C(=O)N1CCc2onc(-c3cccc(F)c3)c2C1 (stereo not given)	–	?	44.7µM	–	–
CCc1ccc(NC(=O)Cn2c(-c3ccc(F)cc3)nc(C)c(CCO)c2=O)cc1	–	–	?	–	–
SMILES	FLuc inh	3T3 cytotox	HEK293 tox	GPT2 inh	hNpr1 antagonist
C[C@@]12C(=O)N(CC3CC3)c3ccccc3[C@@H]1[C@@H](C(N)=O)CN2C(=O)c1cc2ccccc2s1	·	?	?	–	·
COc1ccccc1-c1ccc(CN2CCCCC2C(=O)NCc2cccc(C(F)(F)F)c2)cc1 (stereo not given)	·	?	28µM	·	·
Fc1ccc(CNc2cc3c(cn2)NCCN(Cc2ccccc2)C3)cc1	–	?	?	?	–
COc1ccc(CN2CC(Oc3ccccc3C(=O)NCc3ccccc3)C2)c(OC)c1	–	?	50.1µM	–	?
COc1ccc(C(=O)NC2CCN(Cc3cccc(-c4cccs4)c3)CC2)cc1	·	?	?	–	·
O=C(NC1CCCN(c2ccnc3ccnn23)C1)c1cccc(Br)c1 (stereo not given)	·	?	79µM	–	·
Cc1nc(-c2ccc(OC3CCN(C(=O)c4nn(C)c5ccccc45)C3)cc2)no1 (stereo not given)	–	?	45µM	–	–
O=C(NC1CCN(Cc2cccc(-c3cccs3)c2)CC1)c1ccc(Cl)nc1	·	?	?	–	·
Cc1ccc(-c2cc(C(=O)NCc3ccc4c(c3)OCO4)nn3cnnc23)cc1	·	?	?	–	·
O=C1[C@@H]2C[C@@H](CN2Cc2ccc(Cl)cc2)Oc2ccccc2N1CC1CC1	–	89.1µM	89.1µM	–	–
COc1ccc2nc(C[C@@H]3C[C@@H](C(C)C)[C@H](CNCc4ccc(NC(C)=O)cc4)C=C3C)[nH]c2c1	–	40µM	?	–	–
COc1ccc(C(=O)N2CCOCC3(CN(Cc4cc(F)ccc4F)C3)C2)cc1OC	–	?	112µM	–	–
O=C1COc2ccc(-c3cc4ccccc4o3)nc2CN1CCOc1ccccc1	–	?	?	–	?
COc1ccc2[nH]c3c(c2c1)CCNC31CCN(C(=O)C2CC=CC2)CC1	–	–	45µM	–	–
COc1cccc(-c2cc3c(=O)n(CCNC(=O)C4CCCCC4)ccn3n2)c1	?	–	?	–	?
NCC(=O)N1Cc2ccccc2CC2(CCN(CC3CCOCC3)C2)C1 (stereo not given)	·	–	–	–	·
COc1cccc(CCC2CCCN(C(=O)c3ccc(OC)o3)C2)c1 (stereo not given)	–	?	35µM	–	–
CC(C)n1cc(CN(C)C(=O)c2cc(COc3ccccc3)on2)cn1	?	?	?	–	–
COc1ccccc1C(C)N(C)C(=O)c1csc2nc(-c3ccccc3C)cn12 (stereo not given)	?	?	35µM	–	–
O=C(NCc1ccc(C(F)(F)F)cc1)C1CCN(C(=O)c2ccc(-c3cccs3)cc2)CC1	·	7.1µM	32µM	·	·
CC(C)(C)C(=O)N1CCC(C(=O)N2CCC(N3Cc4ccccc4C3=O)CC2)CC1	·	–	–	–	·
Cc1ccc(S(=O)(=O)N[C@H]2CC(C)(C)[C@@H]3C[C@@](C)(O)CC[C@]23CCC(=O)NCCc2c[nH]c3ccccc23)cc1	–	79.4µM	?	–	–
O=C(NCc1ccc(F)cc1)c1cn2cc(-c3ccc(C(F)(F)F)cc3)sc2n1	·	?	50µM	?	·
COc1ccc(-c2cc(C(=O)Nc3ccc(Cl)cc3)c3cnn(C)c3n2)cc1	·	–	–	·	·
CN1CCc2c([nH]c3ccccc23)C12CCN(C(=O)c1ccc3ncccc3c1)CC2	–	–	–	–	–
